Assay outcomes: PubChem, National Center for Advancing Translational Sciences (NCATS)
Only some compounds are listed: those with a hit (about 3.9% of all), similar ones and a draw of the others.
D1 PAM: human D1 dopamine receptor positive modulation | 0.036% of 360,000 active | HEK293 TREx D1 cells, calcium flux, dopamine EC20 potentiation | potentiation, % at 10 µM | P21728; in the data active = potentiation above about 30%; note: 0% is about no effect
USP2a inh: blocks human ubiquitin-specific protease USP2a | O75604 | USP2 core, Ub-CHOP2 coupled fluorogenic reporter, 485/531 | Potency, µM (top dose mostly 38.3 µM), for inactives: at the top dose activity change, negative = inhibition, most hits filed as inhibitors | 0.01% of 330,000 active | AID 463254;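 note: potency is the fitted concentration of half-maximal effect; plate controls were DMSO wells for no effect and full inhibition by NEM control for full effect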
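Deubiquitinase activity read as fluorescence (485/531 nm) after Ub-CHOP2 cleavage activates the enterokinase reporter on its substrate; USP2 core 10nM, Ub-CHOP2 and substrate 25nM each, 30min compound preincubation then 60min RT; data normalized to NEM, curves fitted.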
GALK inh: galactokinase (human) inhibition | Potency, µM (top dose mostly 57.5 µM), for the others: at the top dose activity change, negative = inhibition, most hits filed as inhibitors | AID 1868 | 0.007% of 270,000 active | Purified GALK, Kinase-Glo residual ATP luminescence | P51570; note: potency is the fitted concentration of half-maximal effect; % is set by controls: 0 for no effect and ±100 for the full control effect
Target sequence (P51570 whole entry, looked up): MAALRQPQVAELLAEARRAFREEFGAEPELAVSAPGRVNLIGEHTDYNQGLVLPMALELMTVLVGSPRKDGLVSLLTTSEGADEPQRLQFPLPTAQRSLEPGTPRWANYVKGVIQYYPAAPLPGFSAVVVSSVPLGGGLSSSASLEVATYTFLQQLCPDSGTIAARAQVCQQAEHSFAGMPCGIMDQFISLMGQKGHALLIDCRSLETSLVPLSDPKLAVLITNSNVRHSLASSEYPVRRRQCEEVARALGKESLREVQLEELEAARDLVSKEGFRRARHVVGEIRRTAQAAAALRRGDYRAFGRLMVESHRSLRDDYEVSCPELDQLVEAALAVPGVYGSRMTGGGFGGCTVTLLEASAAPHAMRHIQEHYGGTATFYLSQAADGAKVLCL
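Quantitative HTS: GALK 5 nM, ATP 35 uM, galactose 100 uM, 1 h room temperature, then luciferase-based ATP detection.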
Eya2 phos inh: blocks the phosphatase activity of human Eya2; O00167; recombinant Eya2, OMFP fluorescence dephosphorylation (OMFP is methylfluorescein phosphate); Potency, µM (doses to about 76.9 µM), without a hit: at the highest dose activity, negative = inhibition, hits mostly inhibitors; 0.006% of 330,000 active; AID 488837; note: potency is the fitted concentration of half-maximal effect; % is set by controls: 0 for no effect and ±100 for the full control effect
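Eya2 protein (added as 0.2 uM solution) was preincubated with compound for 10 min at ambient temperature in 50 mM HEPES pH 7.5, 50 mM NaCl, 5 uM MgCl2, 0.05% BSA, 1 mM DTT. OMFP (added at 50 uM) then reacted 10 min; fluorescence read at 485/525 nm.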
D1 ag: activates the human D1 dopamine receptor; P21728; HEK293 T-REx D1 cells, calcium flux, agonist mode; activation, % at 2 µM; 1% of 360,000 active; AID 504660; in the data active = activation above about 30%; note: 0% is about no effect
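Tetracycline-induced HEK293 TREx D1 cells, force-coupled to calcium signalling, were dye-loaded with a no-wash calcium kit. Compound was pin-added after a 10 s baseline. Fluorescence was read kinetically at 1 cycle/s for 180 s, with calcium rises flagged as agonism.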
D1 antag: antagonists of human D1 dopamine receptor; P21728; HEK293 TREx D1 cells, calcium flux, dopamine EC80; stronger effect = lower value; activity change, negative = inhibition, % at 10 µM; 3.2% of 360,000 active; AID 504652; in the data active = activity change below about -30%; note: % is set by controls: 0 for no effect and ±100 for the full control effect
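Antagonism measured as reduced calcium response to an EC80 dopamine addition following 180 s compound pre-read; cells were inducible HEK293 Trex D1 plated overnight at 30 C, read kinetically at 1 cycle/sec.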
* = called active by the depositor. Unless noted, calls come from the whole dose curve; as a rule, active = well fitted inhibition curve with a large enough effect; inconclusive = small, poorly fitted or top-dose-only effect, or effect the other way; inactive = flat fitted curve, though single readings scatter.

What do the screens show for `CCOc1ccccc1NC(=O)CN1C(=O)C2(SCC(=O)N2c2ccc(C)cc2)c2ccccc21` (configuration not stated)?
D1 PAM: -5; D1 ag: 0; D1 antag: -11

How did O=C(CCS(=O)(=O)Cc1ccc(Cl)cc1)NCCCN1CCN(c2ccccc2F)CC1 do in these assays?
D1 PAM: -22; USP2a inh: 5%; GALK inh: 1%; Eya2 phos inh: -15%; D1 ag: 51*; D1 antag: -59*

What do the screens show for `CN1CCN(CC(O)COc2ccc(Cl)cc2)CC1` (configuration not stated)?
D1 PAM: 1; USP2a inh: -1%; GALK inh: 1%; Eya2 phos inh: -21%; D1 ag: 4; D1 antag: 15

What do the screens show for `COc1ccc(N2CCN(C(=O)Cn3c(-c4cccs4)cc4ccccc43)CC2)cc1`?
D1 PAM: 2; D1 ag: 3; D1 antag: -2

How did CCCCNC(=O)Cn1ncc2c(C)n(Cc3cccc(Cl)c3)c(C)c2c1=O do in these assays?
D1 PAM: 1; D1 ag: 3; D1 antag: 2

Results for Nc1nnc(SCC(=O)Nc2nccs2)s1 ?
D1 PAM: -5; USP2a inh: -9%; GALK inh: 0%; Eya2 phos inh: 6%; D1 ag: 1; D1 antag: -43*

How did Cc1cc(C)c2c(n1)sc1c(O)cc(=O)[nH]c12 do in these assays?
D1 PAM: 10; USP2a inh: 2%; GALK inh: 0%; Eya2 phos inh: 8%; D1 ag: 9; D1 antag: 8

What do the screens show for `O=C(CCS(=O)(=O)c1cccc2nonc12)N1CCOCC1`?
D1 PAM: -1; USP2a inh: 0%; GALK inh: 0%; Eya2 phos inh: 4%; D1 ag: 1; D1 antag: 27

Results for COc1ccc(N2CCN(CCCNC(=O)c3sc4ncccc4c3-n3cccc3)CC2)cc1 ?
D1 PAM: -2; D1 ag: -1; D1 antag: -9

Results for Cc1cc(C)c2c(=O)n(CC(=O)Nc3cccc(F)c3)sc2n1 ?
D1 PAM: -1; USP2a inh: 0%; GALK inh: -1%; Eya2 phos inh: -1%; D1 ag: 12; D1 antag: -32*

What do the screens show for `O=C(CCc1nc(-c2ccccc2F)no1)NC1CCN(Cc2ccccc2)CC1`?
D1 PAM: -6; USP2a inh: -3%; GALK inh: 4%; Eya2 phos inh: 5%; D1 ag: 31*; D1 antag: -30*

Results for CCOC(=O)c1ccc(NC(=O)CC(=O)Nc2ccc3nc4n(c(=O)c3c2)CCCCC4)cc1 ?
D1 PAM: -3; D1 ag: 1; D1 antag: -14

How did COc1ccc(CCCc2nnc(SCC(=O)Nc3cc(F)ccc3C)o2)cc1 do in these assays?
D1 PAM: -3; D1 ag: 13; D1 antag: -8

Results for Cn1c(O)c(/C=N/NC(=O)c2cc3ccccc3cc2O)c2ccccc21 ?
USP2a inh: -3%; GALK inh: -20%; Eya2 phos inh: 9%; D1 ag: 147*; D1 antag: -17

What do the screens show for `Cc1cccc(-c2nc(C)c(CCNC(=O)c3cccs3)s2)c1`?
D1 PAM: -5; D1 ag: 0; D1 antag: 3

How did Cc1ccccc1C(=O)Nc1ccc(-c2nc3ccc(C(=O)c4ccccc4)cc3[nH]2)cc1 do in these assays?
D1 PAM: -5; USP2a inh: 0%; GALK inh: 2%; Eya2 phos inh: -9%; D1 ag: 4; D1 antag: -42*

What do the screens show for `COc1ccc(N2CCN(CCNC(=O)Nc3ccc(C)c(Cl)c3)CC2)cc1`?
D1 PAM: 0; USP2a inh: 2%; GALK inh: -2%; Eya2 phos inh: -11%; D1 ag: 31*; D1 antag: -12

What do the screens show for `CCCOc1ccc(NC(=O)C(=O)NCCCN2CCOCC2)cc1`?
D1 PAM: -2; D1 ag: 2; D1 antag: -6

What do the screens show for `C/C(=N/NC(=O)c1ccc(Br)o1)c1cccs1`?
D1 PAM: -2; USP2a inh: -5%; GALK inh: -1%; Eya2 phos inh: -1%; D1 ag: 0; D1 antag: -5

How did CN(C)Cc1cc(CCNC(=O)c2ccc(Cl)cc2)ccc1O do in these assays?
D1 PAM: -10; USP2a inh: -6%; GALK inh: -3%; Eya2 phos inh: 9%; D1 ag: 4; D1 antag: -37*

Results for O=C(CSc1nc2c(c(=O)[nH]1)CN(Cc1ccc3c(c1)OCO3)CC2)Nc1ccc(F)cc1 ?
D1 PAM: 1; D1 ag: 1; D1 antag: -5

Results for COc1ccc2oc(C(=O)Nc3ccc(S(=O)(=O)N(C)C4CCN(C)CC4)cc3)c(C)c2c1 ?
D1 PAM: -11; USP2a inh: 1%; GALK inh: 5%; Eya2 phos inh: 5%; D1 ag: 37*; D1 antag: -49*

What do the screens show for `Cc1ccc2c(c1)c(=O)c1ccccc1n2CCCC(=O)Nc1ccc(C)c(F)c1`?
D1 PAM: -2; D1 ag: 7; D1 antag: -48*

Results for COc1ccccc1CCC(=O)OCC(=O)Nc1ccc(C)c(S(=O)(=O)N2CCCCC2)c1 ?
D1 PAM: -7; USP2a inh: -1%; Eya2 phos inh: -7%; D1 ag: 4; D1 antag: -33*

What do the screens show for `Cc1ccc(Cl)cc1N1CCN(S(=O)(=O)c2ccc3c(c2)CCN3C(=O)C2CCC2)CC1`?
D1 PAM: 6; D1 ag: 6; D1 antag: 19

Results for COc1ccc(NC(=O)c2oc3ccc(S(=O)(=O)N4CCC5(CC4)OCCO5)cc3c2C)cc1Cl ?
D1 PAM: -3; D1 ag: -2; D1 antag: -28

Results for CCOC(=O)Cn1nc(-c2ccccc2)c2cnc3ccc(OCC)cc3c21 ?
D1 PAM: -3; D1 ag: 13; D1 antag: -15

What do the screens show for `S=C(Nc1ccccc1Cl)NC1CCN(Cc2ccccc2)CC1`?
D1 PAM: -1; USP2a inh: 3%; GALK inh: 0%; Eya2 phos inh: 1%; D1 ag: 15; D1 antag: 0

What do the screens show for `CCOC(=O)CSc1nc2c(sc(=S)n2-c2ccccc2)c(=O)[nH]1`?
D1 PAM: -4; USP2a inh: 1%; Eya2 phos inh: -4%; D1 ag: 1; D1 antag: -10
